According to article PMC11062922 (Nature Chemical Biology, 2023):
Like-named read-outs stand apart in the source and are kept apart here.

Tests used:
[1] = tested on: RPS6KA4; details: read-out: apparent Kd, n = 1
[2] = tested on: TNIK; details: read-out: apparent Kd, n = 1
[3] = compound concentrations:100 nM and 1000 nM (sheet 'Lestaurtinib' of Supplementary Table 1),run:Lestaurtinib_02624_R1,Plate:MR020
[4] = compound concentrations:100 nM and 1000 nM (sheet 'Lestaurtinib' of Supplementary Table 1),run:Lestaurtinib_02624_R2,Plate:MR020
[5] = compound concentrations:100 nM and 1000 nM (sheet 'Lestaurtinib' of Supplementary Table 1),run:Lestaurtinib_02724_R3,Plate:MR021
[6] = compound concentrations:100 nM and 1000 nM (sheet 'Lestaurtinib' of Supplementary Table 1),run:Lestaurtinib_02741_R1,Plate:MR023
[7] = compound concentrations:100 nM and 1000 nM (sheet 'Lestaurtinib' of Supplementary Table 1),run:Lestaurtinib_02741_R2,Plate:MR023
[8] = compound concentrations:100 nM and 1000 nM (sheet 'Lestaurtinib' of Supplementary Table 1),run:Lestaurtinib_02741_R3,Plate:MR023
[9] = compound concentrations:100 nM and 1000 nM (sheet 'Lestaurtinib' of Supplementary Table 1),run:Lestaurtinib_02752_R1,Plate:MR025
[10] = compound concentrations:100 nM and 1000 nM (sheet 'Lestaurtinib' of Supplementary Table 1),run:Lestaurtinib_02765_R2,Plate:MR026
[11] = compound concentrations:100 nM and 1000 nM (sheet 'Lestaurtinib' of Supplementary Table 1),run:Lestaurtinib_02766_R2,Plate:MR027
[12] = compound concentrations:100 nM and 1000 nM (sheet 'Lestaurtinib' of Supplementary Table 1),run:Lestaurtinib_02766_R3,Plate:MR027
[13] = compound concentrations:100 nM and 1000 nM (sheet 'Lestaurtinib' of Supplementary Table 1),run:Lestaurtinib_02768_R1,Plate:MR028
[14] = compound concentrations:100 nM and 1000 nM (sheet 'Lestaurtinib' of Supplementary Table 1),run:Lestaurtinib_02768_R3,Plate:MR028

Lestaurtinib
potency estimated from few doses ([1]; compound concentrations:100 nM and 1000 nM (sheet 'Lestaurtinib' of Supplementary Table 1),run:Lestaurtinib_02606_R2,Plate:MR019): 1310 nM | potency estimated from few doses ([1]; compound concentrations:100 nM and 1000 nM (sheet 'Lestaurtinib' of Supplementary Table 1),run:Lestaurtinib_02606_R3,Plate:MR019): 1340 nM | potency estimated from few doses [1, 3]: 1570 nM | potency estimated from few doses [1, 4]: 952 nM | potency estimated from few doses ([1]; compound concentrations:100 nM and 1000 nM (sheet 'Lestaurtinib' of Supplementary Table 1),run:Lestaurtinib_02724_R1,Plate:MR021): 1570 nM | potency estimated from few doses ([1]; compound concentrations:100 nM and 1000 nM (sheet 'Lestaurtinib' of Supplementary Table 1),run:Lestaurtinib_02724_R2,Plate:MR021): 1150 nM | potency estimated from few doses [1, 5]: 731 nM | potency estimated from few doses [1, 6]: 865 nM | potency estimated from few doses [1, 7]: 999 nM | potency estimated from few doses [1, 8]: 1130 nM | potency estimated from few doses ([1]; compound concentrations:100 nM and 1000 nM (sheet 'Lestaurtinib' of Supplementary Table 1),run:Lestaurtinib_02748_R1,Plate:MR024): 769 nM | potency estimated from few doses ([1]; compound concentrations:100 nM and 1000 nM (sheet 'Lestaurtinib' of Supplementary Table 1),run:Lestaurtinib_02748_R3,Plate:MR024): 638 nM | potency estimated from few doses [1, 9]: 1210 nM | potency estimated from few doses ([1]; compound concentrations:100 nM and 1000 nM (sheet 'Lestaurtinib' of Supplementary Table 1),run:Lestaurtinib_02765_R1,Plate:MR026): 1510 nM | potency estimated from few doses [1, 10]: 1150 nM | potency estimated from few doses ([1]; compound concentrations:100 nM and 1000 nM (sheet 'Lestaurtinib' of Supplementary Table 1),run:Lestaurtinib_02766_R1,Plate:MR027): 911 nM | potency estimated from few doses [1, 11]: 974 nM | potency estimated from few doses [1, 12]: 783 nM | potency estimated from few doses [1, 13]: 814 nM | potency estimated from few doses ([1]; compound concentrations:100 nM and 1000 nM (sheet 'Lestaurtinib' of Supplementary Table 1),run:Lestaurtinib_02768_R2,Plate:MR028): 841 nM | potency estimated from few doses [1, 14]: 954 nM | potency estimated from few doses ([1]; compound concentrations:100 nM and 1000 nM (sheet 'Lestaurtinib' of Supplementary Table 1),run:Lestaurtinib_02795_R2,Plate:MR022): 1420 nM | potency estimated from few doses ([1]; compound concentrations:100 nM and 1000 nM (sheet 'Lestaurtinib' of Supplementary Table 1),run:Lestaurtinib_02802_R2,Plate:MR029): 865 nM | potency estimated from few doses ([1]; compound concentrations:100 nM and 1000 nM (sheet 'Lestaurtinib' of Supplementary Table 1),run:Lestaurtinib_02802_R3,Plate:MR029): 770 nM | potency estimated from few doses ([1]; compound concentrations:100 nM and 1000 nM (sheet 'Lestaurtinib' of Supplementary Table 1),run:Lestaurtinib_02896_R1,Plate:MR030): 748 nM | potency estimated from few doses ([1]; compound concentrations:100 nM and 1000 nM (sheet 'Lestaurtinib' of Supplementary Table 1),run:Lestaurtinib_02896_R2,Plate:MR030): 1150 nM | potency estimated from few doses ([1]; compound concentrations:100 nM and 1000 nM (sheet 'Lestaurtinib' of Supplementary Table 1),run:Lestaurtinib_03172_R1,Plate:MR031): 1350 nM | potency estimated from few doses ([1]; compound concentrations:100 nM and 1000 nM (sheet 'Lestaurtinib' of Supplementary Table 1),run:Lestaurtinib_03172_R2,Plate:MR031): 771 nM | potency estimated from few doses ([1]; compound concentrations:100 nM and 1000 nM (sheet 'Lestaurtinib' of Supplementary Table 1),run:Lestaurtinib_03252_R2,Plate:MR032): 1300 nM | potency estimated from few doses ([1]; compound concentrations:100 nM and 1000 nM (sheet 'Lestaurtinib' of Supplementary Table 1),run:Lestaurtinib_03260_R3,Plate:MR033): 1400 nM | potency estimated from few doses ([2]; compound concentrations:100 nM and 1000 nM (sheet 'Lestaurtinib' of Supplementary Table 1),run:Lestaurtinib_02339_R2,Plate:MR001): 798 nM | potency estimated from few doses ([2]; compound concentrations:100 nM and 1000 nM (sheet 'Lestaurtinib' of Supplementary Table 1),run:Lestaurtinib_02364_R2,Plate:MR002): 206 nM | potency estimated from few doses ([2]; compound concentrations:100 nM and 1000 nM (sheet 'Lestaurtinib' of Supplementary Table 1),run:Lestaurtinib_02367_R1,Plate:MR003): 1130 nM | potency estimated from few doses ([2]; compound concentrations:100 nM and 1000 nM (sheet 'Lestaurtinib' of Supplementary Table 1),run:Lestaurtinib_02367_R2,Plate:MR003): 460 nM | potency estimated from few doses ([2]; compound concentrations:100 nM and 1000 nM (sheet 'Lestaurtinib' of Supplementary Table 1),run:Lestaurtinib_02367_R3,Plate:MR003): 1930 nM | potency estimated from few doses ([2]; compound concentrations:100 nM and 1000 nM (sheet 'Lestaurtinib' of Supplementary Table 1),run:Lestaurtinib_02407_R1,Plate:MR005): 160 nM | potency estimated from few doses ([2]; compound concentrations:100 nM and 1000 nM (sheet 'Lestaurtinib' of Supplementary Table 1),run:Lestaurtinib_02407_R2,Plate:MR005): 772 nM | potency estimated from few doses ([2]; compound concentrations:100 nM and 1000 nM (sheet 'Lestaurtinib' of Supplementary Table 1),run:Lestaurtinib_02407_R3,Plate:MR005): 136 nM | potency estimated from few doses ([2]; compound concentrations:100 nM and 1000 nM (sheet 'Lestaurtinib' of Supplementary Table 1),run:Lestaurtinib_02422_R1,Plate:MR006): 1750 nM | potency estimated from few doses ([2]; compound concentrations:100 nM and 1000 nM (sheet 'Lestaurtinib' of Supplementary Table 1),run:Lestaurtinib_02437_R1,Plate:MR007): 1310 nM | potency estimated from few doses ([2]; compound concentrations:100 nM and 1000 nM (sheet 'Lestaurtinib' of Supplementary Table 1),run:Lestaurtinib_02443_R2,Plate:MR009): 687 nM | potency estimated from few doses ([2]; compound concentrations:100 nM and 1000 nM (sheet 'Lestaurtinib' of Supplementary Table 1),run:Lestaurtinib_02473_R1,Plate:MR010): 165 nM | potency estimated from few doses ([2]; compound concentrations:100 nM and 1000 nM (sheet 'Lestaurtinib' of Supplementary Table 1),run:Lestaurtinib_02482_R1,Plate:MR011): 994 nM | potency estimated from few doses ([2]; compound concentrations:100 nM and 1000 nM (sheet 'Lestaurtinib' of Supplementary Table 1),run:Lestaurtinib_02487_R2,Plate:MR012): 159 nM | potency estimated from few doses ([2]; compound concentrations:100 nM and 1000 nM (sheet 'Lestaurtinib' of Supplementary Table 1),run:Lestaurtinib_02487_R3,Plate:MR012): 481 nM | potency estimated from few doses ([2]; compound concentrations:100 nM and 1000 nM (sheet 'Lestaurtinib' of Supplementary Table 1),run:Lestaurtinib_02496_R2,Plate:MR013): 764 nM | potency estimated from few doses ([2]; compound concentrations:100 nM and 1000 nM (sheet 'Lestaurtinib' of Supplementary Table 1),run:Lestaurtinib_02496_R3,Plate:MR013): 887 nM | potency estimated from few doses ([2]; compound concentrations:100 nM and 1000 nM (sheet 'Lestaurtinib' of Supplementary Table 1),run:Lestaurtinib_02566_R1,Plate:MR014): 845 nM | potency estimated from few doses ([2]; compound concentrations:100 nM and 1000 nM (sheet 'Lestaurtinib' of Supplementary Table 1),run:Lestaurtinib_02566_R2,Plate:MR014): 581 nM | potency estimated from few doses ([2]; compound concentrations:100 nM and 1000 nM (sheet 'Lestaurtinib' of Supplementary Table 1),run:Lestaurtinib_02572_R3,Plate:MR015): 52 nM | potency estimated from few doses ([2]; compound concentrations:100 nM and 1000 nM (sheet 'Lestaurtinib' of Supplementary Table 1),run:Lestaurtinib_02577_R2,Plate:MR016): 582 nM | potency estimated from few doses ([2]; compound concentrations:100 nM and 1000 nM (sheet 'Lestaurtinib' of Supplementary Table 1),run:Lestaurtinib_02577_R3,Plate:MR016): 885 nM | potency estimated from few doses ([2]; compound concentrations:100 nM and 1000 nM (sheet 'Lestaurtinib' of Supplementary Table 1),run:Lestaurtinib_02584_R1,Plate:MR017): 680 nM | potency estimated from few doses ([2]; compound concentrations:100 nM and 1000 nM (sheet 'Lestaurtinib' of Supplementary Table 1),run:Lestaurtinib_02584_R2,Plate:MR017): 717 nM | potency estimated from few doses ([2]; compound concentrations:100 nM and 1000 nM (sheet 'Lestaurtinib' of Supplementary Table 1),run:Lestaurtinib_02584_R3,Plate:MR017): 641 nM | potency estimated from few doses ([2]; compound concentrations:100 nM and 1000 nM (sheet 'Lestaurtinib' of Supplementary Table 1),run:Lestaurtinib_02601_R1,Plate:MR018): 756 nM | potency estimated from few doses ([2]; compound concentrations:100 nM and 1000 nM (sheet 'Lestaurtinib' of Supplementary Table 1),run:Lestaurtinib_02601_R2,Plate:MR018): 146 nM | potency estimated from few doses [2, 3]: 562 nM | potency estimated from few doses [2, 4]: 154 nM | potency estimated from few doses [2, 5]: 507 nM | potency estimated from few doses [2, 6]: 208 nM | potency estimated from few doses [2, 7]: 627 nM | potency estimated from few doses [2, 8]: 536 nM | potency estimated from few doses [2, 9]: 708 nM | potency estimated from few doses ([2]; compound concentrations:100 nM and 1000 nM (sheet 'Lestaurtinib' of Supplementary Table 1),run:Lestaurtinib_02752_R2,Plate:MR025): 671 nM | potency estimated from few doses [2, 10]: 797 nM | potency estimated from few doses ([2]; compound concentrations:100 nM and 1000 nM (sheet 'Lestaurtinib' of Supplementary Table 1),run:Lestaurtinib_02765_R3,Plate:MR026): 836 nM | potency estimated from few doses [2, 11]: 806 nM | potency estimated from few doses [2, 12]: 130 nM | potency estimated from few doses [2, 13]: 142 nM | potency estimated from few doses [2, 14]: 785 nM | potency estimated from few doses ([2]; compound concentrations:100 nM and 1000 nM (sheet 'Lestaurtinib' of Supplementary Table 1),run:Lestaurtinib_02795_R1,Plate:MR022): 573 nM
